Compounds with a hit are over-represented: about 6% of the library has one in this group of screens.
D1 ag: activates the human D1 dopamine receptor. P21728. HEK293 T-REx D1 cells, calcium flux, agonist mode. activation, % at 2 µM. 360,000 tested, 1% active. AID 504660; in the data active = activation above about 30%
Target sequence (P21728 whole entry, looked up): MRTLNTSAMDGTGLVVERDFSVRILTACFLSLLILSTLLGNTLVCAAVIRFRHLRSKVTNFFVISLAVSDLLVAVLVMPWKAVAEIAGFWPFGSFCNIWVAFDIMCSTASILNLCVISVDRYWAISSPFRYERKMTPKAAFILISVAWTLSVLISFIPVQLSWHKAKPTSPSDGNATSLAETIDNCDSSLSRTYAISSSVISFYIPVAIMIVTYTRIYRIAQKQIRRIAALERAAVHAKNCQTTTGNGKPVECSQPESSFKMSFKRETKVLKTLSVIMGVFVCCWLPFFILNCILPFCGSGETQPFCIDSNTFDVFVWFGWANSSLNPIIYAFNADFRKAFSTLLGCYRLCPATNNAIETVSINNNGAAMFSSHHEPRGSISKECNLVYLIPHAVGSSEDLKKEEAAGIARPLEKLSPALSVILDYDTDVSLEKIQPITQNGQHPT
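Tetracycline-induced HEK293 TREx D1 cells, force-coupled to calcium signalling, were dye-loaded with a no-wash calcium kit. Compound was pin-added after a 10 s baseline. Fluorescence was read kinetically at 1 cycle/s for 180 s, with calcium rises flagged as agonism.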
DRD3 agonist: agonists of human D3 dopamine receptor. P35462. max activation, %. D3R DiscoveRx beta-arrestin cells, luminescence, 90 min. 410,000 tested, 0.58% active; in the data active = max activation above about 30%
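Cells at 1500/well, incubated overnight, then treated with pinned compounds (dopamine as control) for 90 min at 37 degrees C. DiscoveRx reagent added for 30 - 60 minutes at room temperature; luminescence read.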
D1 potentiator: human D1 dopamine receptor positive modulation; P21728; HEK293 TREx D1 cells, calcium flux, dopamine EC20 potentiation; potentiation, % at 10 µM; 360,000 tested, 0.036% active; in the data active = potentiation above about 30%
D1 antagonist: human D1 dopamine receptor antagonism; P21728; HEK293 TREx D1 cells, calcium flux, dopamine EC80; active compounds read low; activity change, negative = inhibition, % at 10 µM; 360,000 tested, 3.2% active; in the data active = activity change below about -30%
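Allosteric or orthosteric antagonism assessed as attenuation of the calcium response to EC80 dopamine, added 180 s after compound, in induced HEK293 Trex D1 cells loaded with no-wash calcium dye.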
DRD3 antagonist: antagonists of human D3 dopamine receptor; D3R cells, DiscoveRx beta-arrestin luminescence, antagonist mode; active compounds read low; 360,000 tested, 2.5% active; max response, negative = inhibition, %; in the data active = max response below about -50%; inconclusive = no clear call, values can overlap the other calls
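Cells expressing the human receptor were seeded at 1500 cells/well, incubated overnight at 37 degrees C in 5% CO2, then exposed to library compounds with dopamine controls for 90 minutes at 37 degrees C before luminescent detection.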
Of the large screens only hits and unclear results are named; the others gave an inactive call; ! = not active in a repeat.

O=C(COC(=O)c1ccc([N+](=O)[O-])cc1)NC1CCCC1	D1 antagonist -45
O=C(NC1CCCCCC1)c1cc2n(n1)C(C(F)(F)F)CC(c1ccco1)N2 (stereo not drawn)	none
S=c1[nH]nc(-c2ccccn2)n1/N=C/c1ccccc1	DRD3 antagonist -52
CCOC(=O)N(C)c1c(CC)nc2c(OCCC3CCCCC3)cccn12	DRD3 antagonist inconclusive (no result: D1 ag, D1 potentiator, D1 antagonist)
Cc1sc2nc(C)n(/N=C/c3ccccc3O)c(=O)c2c1C	DRD3 agonist 35.0
CCOC(=O)C(C(=O)OCC)c1cc(Br)c2noc3c2c1C(=O)c1ccccc1-3	DRD3 antagonist -102
C=C[C@]1(C)C[C@@H](OC(=O)CSC(C)(C)CNC(=O)[C@H](N)C(C)C)[C@]2(C)[C@H](C)CC[C@]3(CCC(=O)[C@H]32)[C@@H](C)[C@@H]1O	none (no result: D1 ag, D1 potentiator, D1 antagonist, DRD3 antagonist)
O=C(c1cc([N+](=O)[O-])ccc1Cl)N1c2ccccc2Sc2ccccc21	D1 antagonist -37
O=c1ccc2nc3ccccc3sc-2c1	none (no result: D1 ag, D1 potentiator, D1 antagonist)
COc1ccc(NC(=O)CCN2CCN(c3cccc(Cl)c3)CC2)cc1	D1 ag 36.1 (no result: DRD3 antagonist)
COc1ccc(C(=S)N2CCN(c3cccc(Cl)c3)CC2)cc1	D1 antagonist -33.4!
Cc1c(C(=O)NC2CCS(=O)(=O)C2)oc2ccccc12 (stereo not drawn)	DRD3 agonist 46.8
CS(=O)(=O)Oc1ccc2c(c1)O/C(=C\c1cccnc1)C2=O	none
Cc1ccc(C(=O)Nc2cccc(N(C)S(C)(=O)=O)c2)cc1S(=O)(=O)Nc1ccccc1	DRD3 agonist 44
CCOC(=O)CSc1nc(C)c(C(=O)OCC)s1	D1 antagonist -35.2
COc1ccc(Nc2cc(O)c3ncccc3c2)cc1	none (no result: DRD3 agonist, DRD3 antagonist)
CCOC(=O)C1(C)CCCN(C(=O)c2cccc3ccccc23)C1 (stereo not drawn)	none (no result: D1 ag, D1 potentiator, D1 antagonist)
C=CCN1C=CC(=C/C=C(/C#N)C(=O)OCC)C=C1	D1 ag 92.7
Cc1nc(NC(=O)c2ccccc2)sc1C1(C)CC(c2ccccc2F)=NO1 (stereo not drawn)	D1 antagonist -33
CC1CN(C(=O)CCC(=O)Nc2cc(F)ccc2F)c2ccccc2S1 (stereo not drawn)	none (no result: DRD3 antagonist)
N#CCc1nc2ccc(S(=O)(=O)N3CCOCC3)cc2s1	D1 ag 39
COc1ccc(N2CCN(C(=O)CCc3c(C)nc4cc(-c5ccc(Cl)cc5)nn4c3C)CC2)cc1	D1 antagonist -39 (no result: DRD3 antagonist)
O=C(C1CC(=O)N(C2CCCC2)C1)N1CCC(Cc2ccccc2)CC1 (stereo not drawn)	D1 antagonist -37.9
O=S(=O)(O)c1cccc2cccc(Nc3ccccc3)c12	none (no result: D1 ag, D1 potentiator, D1 antagonist)
COc1ccc2c(c1)[nH]c1c(=O)n(CCCN3CCOCC3)cnc12	D1 antagonist -31
COc1ccc(C(=O)N=S2CCN(C(=O)c3ccc(Cl)cc3)CC2)cc1	none
O=C(NCc1ccco1)Nc1ccc(Br)cc1	none
COC(=O)c1cccc(S(=O)(=O)N2CCCCC2)c1	DRD3 antagonist inconclusive
COc1ccc(C(=O)NCC(c2ccc(Cl)cc2)N2CCCCC2)cc1 (stereo not drawn)	none (no result: DRD3 antagonist)
CC(C)OC(=O)N(C)C[C@@H]1OCc2cnnn2CCCC(=O)N([C@H](C)CO)C[C@@H]1C	none (no result: D1 ag, D1 potentiator, D1 antagonist)
CC1(C)CC(=O)c2cc(OCC(=O)NCCCN3CCN(c4ccccc4F)CC3)ccc2O1	D1 antagonist -81.1, DRD3 antagonist -54.5
Cc1ccccc1CN1CCc2nc(Nc3ccc4c(c3)OCCO4)ncc2C1	none (no result: DRD3 antagonist)
COC(=O)c1ccc2c(c1)N(CC(=O)Nc1ccc(C)cc1Cl)C(=O)c1ccccc1S2	none (no result: DRD3 antagonist)
Cn1c(-c2ccc(F)cc2)cnc1NCc1cc2c(cc1[N+](=O)[O-])OCO2	D1 antagonist -77.0
Cc1ccc(CNC(=O)c2cn(C3CCCCC3)c(=O)c3c2c2ccccc2n3C)o1	DRD3 antagonist -75
COCCNC(=O)/C(C#N)=C/c1c(N2CCN(C)CC2)nc2ccccn2c1=O	none
Oc1c(Cl)cc(Cl)cc1C1=NNC(c2ccc(Cl)cc2)C1 (stereo not drawn)	DRD3 antagonist -64
O=C(c1cccs1)N1CCCC(N2CCN(c3cccc(C(F)(F)F)c3)CC2)C1 (stereo not drawn)	DRD3 antagonist inconclusive
Cc1ccc(CN2CCC(=O)N2)cc1	none
OCC1(Cc2ccc(F)cc2)CCCN(Cc2ccc(F)cc2Cl)C1 (stereo not drawn)	DRD3 antagonist -61.1
Cn1c(Sc2ccc(Br)cc2)c(C=O)c2ccccc21	D1 antagonist -63
O=C(Nc1cc(S(=O)(=O)N2CCOCC2)ccc1Cl)c1ccncc1	none (no result: D1 ag, D1 potentiator, D1 antagonist)
Cc1ccc(-n2ncc(C(=O)NCCCN3CCN(c4cccc(Cl)c4)CC3)c2-n2cccc2)cc1	none (no result: DRD3 antagonist)
C[C@@]12C(=O)N(CCO)CC(=O)N1[C@H](/C=C/c1ccccc1)[C@@H]1C(=O)N(c3ccccc3)C(=O)[C@@H]12	DRD3 antagonist -59
Cc1ccccc1CN1CCN(C(=O)c2ccco2)CC1	none
Cc1ccc(NC(=O)Nc2cccs2)c(C)c1	D1 antagonist -41 (no result: DRD3 antagonist)
Cc1c(C(=O)NCCc2ccccc2)cccc1-n1cnc2cccnc21	D1 antagonist -32 (no result: DRD3 antagonist)
CCN(CC)S(=O)(=O)c1ccc(F)c(C(=O)NCCC(C)C)c1	DRD3 agonist 36
Cc1ccc(C(=O)N[C@H](C(=O)NC2CCCCCCC2)C(C)C)cc1	none
Cc1cc(C)n2nc(-c3ccsc3-n3c(C)ccc3C)cc2n1	D1 antagonist -55, DRD3 antagonist inconclusive
Cc1csc(NC(=O)c2sc3nc(-c4cccs4)ccc3c2N)n1	D1 ag 73.3, DRD3 agonist 39.4
Cc1ccc(S(=O)(=O)N2CCOCC2)cc1C(=O)OCC(=O)NCc1ccccc1	none
CCOC(=O)c1c(C)nc2c(c1-c1ccccc1)C(=O)c1ccccc1-2	DRD3 agonist 41.1
CCCCCCCCC[n+]1cccc2c3ccccc3ccc21	none
Nc1nc(-c2ccc(-c3ccccc3)cc2)cs1	D1 antagonist -46.7
Cc1ccccc1C1=CCN(c2ncc(NC(=O)c3ccc(Cl)cc3)cc2C(=O)O)CC1	none (no result: DRD3 antagonist)
O=C1NC[C@H](CCCCN2C[C@H](Cc3ccc(O)cc3)N(CCc3ccc(O)cc3)C(=O)C2=O)N(CC2CCCCC2)C1=O	none (no result: D1 ag, D1 potentiator, D1 antagonist)
c1ccc(Oc2cccc(OCCCCN3CCCC3)c2)cc1	none
Cn1nc(C(F)(F)F)c(-c2ccc(F)cc2)c1NC(=O)Nc1ccc(F)cc1	D1 ag 31, D1 antagonist -67
Cc1noc(C)c1COc1ccc(C(=O)OCC(=O)Nc2ccc(S(N)(=O)=O)cc2)cc1	none
O=C(CSc1nc(C2CCCCC2)n(-c2ccccc2)n1)NCC(F)(F)F	none

Source: PubChem
